# Several values for one entry are separate records, joined by “and”; a condition that tells them apart may be missing. Identical values can stand only once. Records with an inconclusive call do not appear. Activity calls are given as the source filed them. Unless noted, the call rests on the fitted dose curve; in most records, active means well fitted curve in the direction sought with a large enough effect; inconclusive means small, poorly fitted or top-dose-only effect, or another doubt; inactive means no such curve, though single readings can be large; an effect the other way counts as inactive or inconclusive.
# Tests used:
# [1] = target: Cytochrome P450 2D6 (Homo sapiens) (UniProt P10635); experiment: Cytochrome P450 family 2 subfamily D member 6 (CYP2D6) small molecule antagonists: luciferase biochemical (cell-free) qHTS assay (AID 1645840; active means well fitted curve in the direction sought with a large enough effect in the repeat runs; an effect the other way counts as inactive or inconclusive; further: on the % scale 0 is the no-effect control and ±100 the full control effect; nearly all actives have a fitted effect of over 55% in size)
# Cytochrome P450 2D6 (Homo sapiens), sequence (P10635 whole entry, looked up): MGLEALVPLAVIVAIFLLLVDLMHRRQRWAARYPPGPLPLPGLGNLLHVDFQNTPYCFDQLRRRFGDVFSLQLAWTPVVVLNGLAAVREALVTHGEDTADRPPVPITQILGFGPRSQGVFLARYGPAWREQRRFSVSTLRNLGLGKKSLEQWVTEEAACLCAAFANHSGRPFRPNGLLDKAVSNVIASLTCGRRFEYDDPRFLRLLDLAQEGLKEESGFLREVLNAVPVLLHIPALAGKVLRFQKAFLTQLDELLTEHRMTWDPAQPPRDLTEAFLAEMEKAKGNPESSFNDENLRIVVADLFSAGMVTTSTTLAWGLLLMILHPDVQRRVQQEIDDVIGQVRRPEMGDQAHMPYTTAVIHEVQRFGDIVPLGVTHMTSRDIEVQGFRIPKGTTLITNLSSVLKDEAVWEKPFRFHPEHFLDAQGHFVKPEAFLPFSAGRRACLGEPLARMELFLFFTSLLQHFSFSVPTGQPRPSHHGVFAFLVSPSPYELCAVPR
# How it was run: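 P450-Glo CYP2D6 system: proluciferin substrate converted by enzyme to luciferin, read by luminescence proportional to activity. Enzyme-substrate mix with compound 10 min at room temperature, then NADPH regeneration 1 h before detection reagent.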
# [2] = target: Cytochrome P450 2C9 (Homo sapiens) (UniProt P11712); experiment: Cytochrome P450 family 2 subfamily C member 9 (CYP2C9) small molecule antagonists: luciferase biochemical (cell-free) qHTS assay (AID 1645842; active means well fitted curve in the direction sought with a large enough effect in the repeat runs; an effect the other way counts as inactive or inconclusive; further: nearly all actives have a fitted effect of over 55% in size; further: potency means the concentration at half of the fitted maximal effect; on activity change, negative = inhibition: on the % scale 0 is the no-effect control and ±100 the full control effect)
# Cytochrome P450 2C9 (Homo sapiens), sequence (P11712 whole entry, looked up): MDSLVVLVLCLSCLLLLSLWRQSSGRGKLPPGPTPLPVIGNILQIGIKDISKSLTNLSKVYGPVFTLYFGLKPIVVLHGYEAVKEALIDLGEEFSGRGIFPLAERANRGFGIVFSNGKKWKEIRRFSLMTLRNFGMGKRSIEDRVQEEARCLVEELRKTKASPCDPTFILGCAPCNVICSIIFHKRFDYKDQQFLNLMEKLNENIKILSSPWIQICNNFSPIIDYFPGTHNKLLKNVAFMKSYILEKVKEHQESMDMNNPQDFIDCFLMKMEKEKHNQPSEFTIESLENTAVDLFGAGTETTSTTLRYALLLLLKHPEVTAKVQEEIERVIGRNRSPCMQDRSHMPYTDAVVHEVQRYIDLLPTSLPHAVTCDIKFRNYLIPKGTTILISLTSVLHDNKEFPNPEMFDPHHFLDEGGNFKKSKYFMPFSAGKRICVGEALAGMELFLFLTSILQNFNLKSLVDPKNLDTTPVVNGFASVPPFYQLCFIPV
# How it was run: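 P450-Glo CYP2C9 system: proluciferin substrate with enzyme in mix containing 0.4% BSA, 10 min at room temperature, then NADPH regeneration solution added and incubated 1 h at 37C. Detection reagent stopped reaction; luminescence read after 20 min as RLU.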
# [3] = Primary qHTS for inhibitors of nuclear receptor binding SET domain protein 2 (NSD2) in an isogenic RCH-ACV NSD2 p.E1099K mutant (9B) (AID 1645876); further: nearly all actives have a fitted effect of over 70% in size; further: potency means the concentration at half of the fitted maximal effect
# [4] = Primary qHTS for inhibitors of nuclear receptor binding SET domain protein 2 (NSD2) in an RCH-ACV wild type WT cells (2C) (AID 1645877); further: nearly all actives have a fitted effect of over 70% in size; further: potency means the concentration at half of the fitted maximal effect
# [5] = target: Catechol O-methyltransferase (Homo sapiens) (UniProt P21964); experiment: Confirmatory Screen for Target Class Profiling of Small Molecule Inhibitors of Methyltransferases (AID 1745852; calls by dose curve; further: potency means the concentration at half of the fitted maximal effect; on activity change, negative = inhibition: on the % scale 0 is the no-effect control and ±100 the full control effect); conditions: MTase-Glo luminescence, SAH detection, recombinant enzyme; measured here: COMT max response; stronger effect = lower value
# Catechol O-methyltransferase (Homo sapiens), sequence (P21964 whole entry, looked up): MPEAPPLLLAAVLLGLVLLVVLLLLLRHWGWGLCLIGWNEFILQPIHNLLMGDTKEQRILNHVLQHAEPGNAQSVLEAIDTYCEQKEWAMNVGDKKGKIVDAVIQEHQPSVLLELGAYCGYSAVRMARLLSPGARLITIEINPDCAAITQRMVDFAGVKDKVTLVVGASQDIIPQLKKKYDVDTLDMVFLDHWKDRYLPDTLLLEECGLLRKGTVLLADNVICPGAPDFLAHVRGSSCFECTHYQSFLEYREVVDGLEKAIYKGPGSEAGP
# [6] = target: Guanidinoacetate N-methyltransferase (Homo sapiens) (UniProt Q14353); experiment: as above; conditions: MTase-Glo luminescence, SAH detection, recombinant enzyme; activity change, negative = inhibition: at 57.3 µM (top of the series) unless noted
# [7] = Primary qHTS for small molecule stabilizers of the endoplasmic reticulum resident proteome: Secreted ER Calcium Modulated Protein (SERCaMP) assay (AID 1508630); further: on the % scale 0 is the no-effect control and ±100 the full control effect
# How it was run: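 The SH-SY5Y reporter protocol was run at 3 concentrations up to 38.3 uM (primary) or 11 concentrations (follow-up): 16 h compound, 100 nM thapsigargin for 4 h, then extracellular luciferase luminescence.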
compound,measurement,setting,value
CCS(=O)(=O)c1cccc(-c2cc(C(=O)NC3CCN(C)CC3)c(C)c3[nH]c4ncc(C)cc4c23)c1,Potency,[1],inactive
same,Potency,[2],4770 nM (active)
same,Potency,[3],113 nM (active) and 166 nM (active)
same,Potency,[4],35.8 nM (active) and 41.7 nM (active)
same,activity,[5],-16.8% and -13.7%
same,Potency,[6],18800 nM (active)
same,"activity change, negative = inhibition",[6],-3.37%
Cc1cc(Nc2cc(NC(=O)c3c(Cl)cccc3Cl)ccn2)nc(N)n1,Potency,[7],inactive
same,Potency,[3],0.417 µM (active)
same,Potency,[4],0.291 µM (active)
Cc1ccc(C(N)=O)cc1Nc1nccc(-c2cn(C(C)C)c3cnccc23)n1,Potency,[7],inactive
same,Potency,[3],3.32 µM (active)
same,Potency,[4],1.66 µM (active)
same,activity,[5],-56.6%
same,Potency,[6],27100 nM (active)
C[C@]12CC[C@H](O)CC1=CCC1C2CC[C@]2(C)C(n3cnc4ccccc43)=CCC12 (stereo not given in full),Potency,[7],inactive
same,Potency,[3],inactive
same,Potency,[4],inactive
COCCOc1ccc2c(c1)ncn2-c1ccc2cccc(N3CCC(N)CC3)c2n1,Potency,[7],inactive
same,Potency,[3],2.3 µM (active) and 2.09 µM (active)
same,Potency,[4],2.3 µM (active) and 2.35 µM (active)
same,activity,[5],-17.6%
same,Potency,[6],48200 nM (active)
Nc1ccc(C(=O)c2cc3c(ccc4ccccc43)[nH]2)cc1,Potency,[7],inactive
same,Potency,[3],2.41 µM (active)
same,Potency,[4],1.71 µM (active)
CCOC(=O)C1=C(C)NC2=C(C(=O)CC(C)(C)C2)C1c1ccc(-c2ccccc2)cc1 (stereo not given),Potency,[1],inactive
same,Potency,[2],2680 nM (active)
Cc1cn2cc(C(=O)N(C)CCO)cc(N[C@@H]3CCOc4cccc(C)c43)c2n1,Potency,[7],inactive
same,Potency,[3],inactive
same,Potency,[4],inactive
C1Cc2[nH]nc(-c3nn[nH]n3)c2C1,Potency,[1],inactive
same,Potency,[2],inactive
same,Potency,[3],inactive
same,Potency,[4],inactive

# Reference: PubChem BioAssay (NCATS)
